Screening results: PubChem, Johns Hopkins Ion Channel Center
KCNQ2 inh = rat KCNQ2 potassium channel inhibitors, primary screen, cell-based, CHO-K1, FluxOR thallium flux, B-score | 20 min; hits give low values | Potassium voltage-gated channel subfamily KQT member 2 (Rattus norvegicus), O88943 | AID 2156, 2009 | 310,000 compounds, 1.1% hits | B-score at 10 µM;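 active means fluorescence ratio B-score at most minus 3 library SDs, with starting brightness B-score within 2 library SDs, cut at about -5.5 in these data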
Target sequence (O88943 whole entry, looked up): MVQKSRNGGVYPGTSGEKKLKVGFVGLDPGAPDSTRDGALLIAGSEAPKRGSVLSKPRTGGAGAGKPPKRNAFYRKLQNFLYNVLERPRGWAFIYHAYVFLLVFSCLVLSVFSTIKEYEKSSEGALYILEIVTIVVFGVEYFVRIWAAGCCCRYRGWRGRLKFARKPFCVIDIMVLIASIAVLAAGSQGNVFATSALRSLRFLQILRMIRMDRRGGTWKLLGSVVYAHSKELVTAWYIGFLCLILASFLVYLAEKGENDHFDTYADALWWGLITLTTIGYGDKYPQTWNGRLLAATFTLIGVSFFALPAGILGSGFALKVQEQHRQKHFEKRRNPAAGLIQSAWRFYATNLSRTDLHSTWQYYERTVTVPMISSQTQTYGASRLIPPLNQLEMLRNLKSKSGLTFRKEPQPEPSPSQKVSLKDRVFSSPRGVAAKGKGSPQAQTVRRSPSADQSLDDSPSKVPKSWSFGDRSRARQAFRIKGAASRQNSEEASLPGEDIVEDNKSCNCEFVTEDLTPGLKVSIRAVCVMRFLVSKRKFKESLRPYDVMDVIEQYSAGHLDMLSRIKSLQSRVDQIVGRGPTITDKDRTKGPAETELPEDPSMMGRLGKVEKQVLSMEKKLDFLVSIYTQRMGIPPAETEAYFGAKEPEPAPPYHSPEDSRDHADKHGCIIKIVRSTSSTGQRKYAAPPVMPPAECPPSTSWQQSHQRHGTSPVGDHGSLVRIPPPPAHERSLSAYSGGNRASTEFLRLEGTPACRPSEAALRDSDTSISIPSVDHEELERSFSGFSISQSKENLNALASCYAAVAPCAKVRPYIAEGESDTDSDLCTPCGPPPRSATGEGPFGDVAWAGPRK
KCNQ2 enhance = potentiators of rat KCNQ2 potassium channel. B-score at 10 µM. AID 2239, 2010. 310,000 compounds, 0.54% hits. CHO-K1 KCNQ2, FluxOR thallium flux fluorescence; hits give high values;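 active means fluorescence ratio B-score at least 3 SD of library B-scores, with initial fluorescence B-score within 3 of them, cut at about 5.3 in these data; same plate scores as AID 2156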;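 further: B-score of peak minus minimum over baseline fluorescence ratio after K+ and Tl+ stimulus; positive B-score means potentiation of KCNQ2 with more thallium influx and brighter signal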
* hit, by the source's call; i = inactive; nt = no result shown. Most compounds without a hit are left out; they make up all but 1.6% or so of the library.

SMILES	KCNQ2 inh	KCNQ2 enhance
O=C(CSc1nc(O)cc(=O)n1-c1ccccc1)Nc1ccc2c3c(cccc13)CC2	i	3.26
CC1CN(c2nc3ccccc3nc2C(C#N)C(=O)NCc2ccc3c(c2)OCO3)CC(C)O1 (stereo not drawn)	-5.63*	-5.63
Cc1onc(-c2c(F)cccc2Cl)c1C(=O)OCC(=O)NC(N)=O	i	0.29
O=C(O)c1cc(NC(=O)c2ccc(Cl)c([N+](=O)[O-])c2)cc(C(=O)O)c1	i	0.26
Cn1nc(C(=O)Nc2ccccc2N2CCCC2)c2ccccc2c1=O	-5.64*	-5.64
CC12CCC(C(=O)Nc3cccc(Cl)c3)(C(Br)C1=O)C2(C)C (stereo not drawn)	i	6.98*
Nc1ccccc1Oc1c(F)c(F)c(Oc2ccccc2N)c(F)c1F	i	0.82
CC(C)c1ccc(Nc2ccc(C(=O)O)cc2[N+](=O)[O-])cc1	i	2.75
O=C(CN1CCN(C(=O)N2CCOCC2)CC1)Nc1cc(Cl)ccc1Cl	i	nt
C=CC(=O)NC(C)(C)CCN1CCOCC1	i	nt
COc1ccc(C(=O)N2CCN(S(=O)(=O)c3cc(Cl)ccc3OC)CC2)cc1	i	nt
CN(c1ccccc1)S(=O)(=O)c1cccc(C(=O)Nc2nn[nH]n2)c1	i	0.08
CC(=O)n1c(-c2ccccc2)c(CO)c2ccccc21	i	0.08
COc1ccc(NC(=O)CC2CCCC2)cc1OC	i	nt
Cc1ccc(NC(=O)c2c3c(nc4ccccc24)CCC3)cc1	i	nt
CCOc1ccc(NC(=O)CCc2c(C)nn(-c3ccc(N4CCCCC4)nn3)c2C)cc1	i	nt
Cc1ccccc1NC(=O)CSc1nnc(C)c2ccccc12	i	nt
CC(CCc1ccc(O)cc1)NC1C2CC3CC(C2)CC1C3 (stereo not drawn)	i	0.58
BrC(=C\c1ccccc1)/C=N/Nc1nc(N2CCOCC2)nc(N2CCOCC2)n1	i	0.25
N#Cc1c(-c2ccccc2F)cc(C2CC2)nc1SCC(=O)c1cccs1	i	11.7*
O=C(Oc1ccc(Br)cc1C(=O)/C=C/c1ccccc1F)c1ccco1	-7.16*	-7.16
Cc1ccc(NC(=O)c2ccc3c(c2)C(=O)N(c2cc(C)ccc2C)C3=O)nc1	i	1.19
Cc1c(N2C(=O)/C(=C/c3ccccc3)SC2=S)c(=O)n(-c2ccccc2)n1C	i	1.43
CCN(CC(=O)NCc1cccs1)C(=O)c1ccc(-c2cccc(C(F)(F)F)c2)o1	-7.64*	-7.64
COc1ccc(C=Nc2ccc3[nH]ncc3c2)c(O)c1	i	nt
SMILES	KCNQ2 inh	KCNQ2 enhance
CC(=O)NCCOc1cccc2ccccc12	i	0.73
CC(NC1CCCC1)c1ccccc1 (stereo not drawn)	i	0.98
CCc1cc(C(=O)OC)c(NC(=O)C2CC(=O)NN2Cc2ccccc2)s1 (stereo not drawn)	-5.91*	-5.91
Cc1ccc(CSCCNC(=O)c2ccc(NS(C)(=O)=O)cc2)cc1	i	1.38
COc1ccc(-c2nc(CN(CC3CCC(=O)N3)C(C)C)c(C)o2)c(C)c1C (stereo not drawn)	-6.69*	-6.69
CCOc1cc(/C=C2/C(=O)ON=C2C)cc(Br)c1O	i	0.24
Cc1c(NC(=O)Nc2ccc3c(c2)OCO3)cccc1[N+](=O)[O-]	i	nt
CCN1CCSc2ccc(C(=O)NCc3cc(Br)ccc3OC)cc21	i	nt
Cc1ccc(S(=O)(=O)c2c[nH]c3cc4c(cc3c2=O)OCO4)cc1	i	0.47
CCOc1ccccc1C(=O)Nc1ccccc1C(N)=O	i	0.61
CCNc1ccc(Br)cc(C(=O)/C=C/c2ccc(Cl)cc2Cl)c1=O	-5.82*	-5.82
COc1ccc(-c2csc3ncnc(N4CCN(S(=O)(=O)c5ccc(Cl)s5)CC4)c23)cc1	-7.55*	-7.55
CCc1ccc(NC(=O)CSCc2nc(N)nc(Nc3ccccc3CC)n2)cc1	i	15.5*
COc1cccc(OC)c1OCCCOc1cccc2cccnc12	-5.59*	-5.59
Fc1ccccc1Cc1noc(CN2CCN(c3ccc(Cl)cn3)CC2)n1	-5.6*	-5.6
O=C(Cc1ccccc1)NCc1ccc2c(c1)OCO2	i	2.6
COc1cccc(C(=O)NN=C2CCCC2)c1	i	nt
O=C(Nc1ccc(F)c(F)c1)c1cnc(-c2ccccc2)nc1-c1ccccc1	-5.62*	-5.62
CC(=O)Nc1ccc(NC(=O)C2CC(=O)N(c3ccc(Cl)cc3)C2)cc1 (stereo not drawn)	i	nt
CCOc1ccccc1NC(=O)CCNS(=O)(=O)c1cccc2nonc12	i	nt
CCN(CC(=O)Nc1cc(S(=O)(=O)N2CCCCC2)ccc1Cl)Cc1ccccc1	-7.75*	-7.75
O=C1NC2(CCCc3ccccc32)C(=O)N1Cc1nnc(-c2ccccc2Br)o1 (stereo not drawn)	i	nt
Cc1ccc(NS(=O)(=O)c2ccccc2Cl)c2c1CC(C)(C)O2	-5.99*	-5.99
CC1CCCN(S(=O)(=O)c2ccc(S(=O)(=O)N3CCC4(CC3)OCCO4)cc2)C1 (stereo not drawn)	i	nt
CCCC(=O)N1c2ccccc2C(=C2SC(C(=O)OC)=C(C(=O)OC)S2)C(=S)C1(C)C	-7.94*	-7.94
SMILES	KCNQ2 inh	KCNQ2 enhance
COc1ccc(NC(=S)N2CCC(C(O)(c3ccccc3)c3ccccc3)CC2)cc1	i	6.65*
COC(=O)c1ccccc1NC(=O)c1cc2sccc2n1C	-6.13*	-6.13
Cc1c(OCC(=O)N[C@H](C(=O)O)c2ccccc2)ccc2c3c(c(=O)oc12)CCCC3	i	0.41
O=C(Nc1cc(C(F)(F)F)ccc1N1CCCC1)C1=COCCO1	i	nt
O=C(CSc1nnnn1-c1cccc2ccccc12)NC(C(=O)O)(c1ccccc1)c1ccccc1	i	0.45
CC(C)OC(=O)c1ccc2nc3ccccc3nc2c1	i	0.02
Cc1c(Cl)cccc1Nc1ccccc1C(=O)O	i	nt
CN(C)c1cccc(C(=O)NC2CCCc3ccccc32)c1 (stereo not drawn)	-6.49*	-6.49
CC1CCCCN1C(=O)Nc1ccccc1Cl (stereo not drawn)	i	nt
CCOC(=O)Cn1c2c(c(=N)c3ccccc31)CCC2	i	0.87
Cc1nc(N2CCCCC2)c2c(-c3cccs3)csc2n1	-8.24*	-8.24
CCN(CC)CCNc1ncnc2c1sc1nc(N3CCCC3)c3c(c12)CC(C)(C)OC3	i	5.84*
Cc1ccc(-c2noc(CN(C(=O)CCN3C(=O)c4ccccc4C3=O)C(C)C)n2)cc1	-5.71*	-5.71
Brc1ccc(C2=Nn3cnnc3SC2)cc1	i	0.5
COc1ccccc1NC(=O)C(C)OC(=O)C1CC(=O)N(c2ccc3c(c2)OCCO3)C1 (stereo not drawn)	i	nt
COc1ccccc1NC1CCCCC1NS(=O)(=O)c1ccccc1 (stereo not drawn)	i	1.15
O=[N+]([O-])c1ccc(C2(O)CN(c3ccccc3)C3=[N+]2CCS3)cc1 (stereo not drawn)	-6.52*	-6.52
COc1ccc(C(=O)N2CCN(S(=O)(=O)c3ccc(F)cc3)CC2)cc1OC	i	nt
COc1ccccc1-n1c(SCc2cc(=O)oc3cc(O)ccc23)nc2ccccc2c1=O	i	nt
O=C(COc1cccc2cccnc12)N/N=C/c1cccn1-c1ccc(F)cc1	-7.19*	-7.19
